Inconclusive results are not listed. Activity calls are given as the source filed them. The call rests on the fitted dose curve; in most records, active means well fitted cell-killing curve with a large enough effect; inconclusive means small, poorly fitted or top-dose-only effect, or effect the other way; inactive means no such curve, though single readings can be large or run the other way.
system: PA-1; experiment: Confirmatory qHTS for gynecologic anti-cancer compounds from libraries of approved drugs and bioactive compounds; conditions: gynecologic cancer cell panel viability, ATPlite luminescence, 48 h; series mostly up to 57.6 µM; further: nearly all actives have a fitted effect of over 55% in size
Method in brief: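 Cells (1,000/well) were plated, left 16 h at 37 C/5% CO2, then given compound at 11 concentrations (1:3) from 57.5 uM to 0.977 nM for 48 h. ATPlite luminescence after 15 min at room temperature gave IC50 values.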
Potency means the concentration at half of the fitted maximal effect.

Compound | Potency
CCn1cc(-c2ccnc3[nH]c(-c4cccc(CN(C)C)c4)cc23)c(-c2ccc(NC(=O)N(C)C)cc2)n1 | 8.41 µM (active)
O=C(Nc1cccnc1)N1CCC(Cc2cccc(Oc3ccc(C(F)(F)F)cn3)c2)CC1 | 6.85 µM (active)
Cc1ccc(C(=O)Nc2ccc(CN3CCN(C)CC3)c(C(F)(F)F)c2)cc1C#Cc1cnc2cccnn12 | 6.85 µM (active)
C=CC(=O)Nc1cccc(Oc2nc(Nc3ccc(N4CCN(C)CC4)cc3)ncc2Cl)c1 | 7.69 µM (active)
COc1cc(N2CCC(N)CC2)ccc1Nc1ncc(Cl)c(-c2c[nH]c3ccccc23)n1 | 19.3 µM (active)
